Results from PubChem BioAssay (NCI).
“And” between values parts separate entries of the source, which are not always exact repeats. Equal entries are not always repeated. This is part of a sample that, as a whole, favours compounds with a hit. Of some 83,000 tested, about 20% had one in any assay.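 96-well plates, one dose, 48 hours. Percent growth reported; active if below 10.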 The source made the active and inactive calls.

Assays:
Experiment in all cases: NCI-60 one-dose screen, 48 h (100 = growth as untreated, 0 = no growth, -100 = all killed)
Settings in all cases: 10 µM unless noted
DU-145 prostate = test system: DU-145 prostate
K-562 leukemia = test system: K-562 leukemia
MALME-3M melanoma = test system: MALME-3M melanoma
MDA-MB-231 breast = test system: MDA-MB-231 breast
SF-268 CNS = test system: SF-268 CNS
SF-295 CNS = test system: SF-295 CNS
SF-539 CNS = test system: SF-539 CNS
UACC-257 melanoma = test system: UACC-257 melanoma
M14 melanoma = test system: M14 melanoma
HT29 colon = test system: HT29 colon
SNB-75 CNS = test system: SNB-75 CNS
SNB-19 CNS = test system: SNB-19 CNS
PC-3 prostate = test system: PC-3 prostate
SK-MEL-5 melanoma = test system: SK-MEL-5 melanoma
LOX IMVI melanoma = test system: LOX IMVI melanoma
SK-MEL-28 melanoma = test system: SK-MEL-28 melanoma
RXF 393 renal = test system: RXF 393 renal
U251 CNS = test system: U251 CNS
HCT-15 colon = test system: HCT-15 colon
UACC-62 melanoma = test system: UACC-62 melanoma

SMILES | growth (DU-145 prostate) | growth (K-562 leukemia) | growth (MALME-3M melanoma) | growth (MDA-MB-231 breast) | growth (SF-268 CNS) | growth (SF-295 CNS) | growth (SF-539 CNS) | growth (UACC-257 melanoma) | growth (M14 melanoma) | growth (HT29 colon) | growth (SNB-75 CNS) | growth (SNB-19 CNS) | growth (PC-3 prostate) | growth (SK-MEL-5 melanoma) | growth (LOX IMVI melanoma) | growth (SK-MEL-28 melanoma) | growth (RXF 393 renal) | growth (U251 CNS) | growth (HCT-15 colon) | growth (UACC-62 melanoma)
O=S(=O)(F)c1cccc(Cl)c1C[P+](c1ccccc1)(c1ccccc1)c1ccccc1 | 109% (inactive) | 77.2% (inactive) | 90.4% (inactive) | 98.6% (inactive) | 105% (inactive) | 92.3% (inactive) | 103% (inactive) | 89.7% (inactive) | 102% (inactive) | 96.7% (inactive) | 81.2% (inactive) | 100% (inactive) | 85.4% (inactive) | 90.4% (inactive) | 101% (inactive) | 109% (inactive) |  |  |  | 
COc1ccc(N)cc1OC |  | 129% (inactive) | 129% (inactive) | 87.1% (inactive) | 106% (inactive) | 93.9% (inactive) | 110% (inactive) | 107% (inactive) | 109% (inactive) | 105% (inactive) | 92% (inactive) | 101% (inactive) | 80.1% (inactive) |  | 105% (inactive) | 112% (inactive) | 125% (inactive) | 117% (inactive) |  | 
O=C(O)C(Br)CBr (stereo unspecified) | 106% (inactive) | 104% (inactive) |  | 126% (inactive) | 103% (inactive) | 98.1% (inactive) | 98.5% (inactive) | 97.7% (inactive) | 90.2% (inactive) | 97.6% (inactive) | 89.5% (inactive) | 107% (inactive) | 94.3% (inactive) | 98.8% (inactive) | 94.3% (inactive) |  |  | 97% (inactive) | 90.8% (inactive) | 
Cc1cc[n+](CCc2ccccc2)cc1 | 95.3% (inactive) and 115% (inactive) | 85.7% (inactive) and 89.1% (inactive) | 75.4% (inactive) and 88.6% (inactive) | 115% (inactive) and 117% (inactive) | 98.6% (inactive) and 108% (inactive) | 111% (inactive) and 97.7% (inactive) | 97.5% (inactive) and 107% (inactive) | 103% (inactive) and 95% (inactive) | 97.2% (inactive) and 105% (inactive) | 98.4% (inactive) and 92.6% (inactive) | 96.3% (inactive) and 84.1% (inactive) | 102% (inactive) and 106% (inactive) | 101% (inactive) |  |  | 103% (inactive) and 101% (inactive) |  |  | 109% (inactive) and 106% (inactive) | 102% (inactive) and 116% (inactive)
CN1C2CCC1[C@@H](COC(=O)c1ccccc1)[C@@H](O)C2 (stereo partly specified) | 112% (inactive) | 81.3% (inactive) | 129% (inactive) | 103% (inactive) | 108% (inactive) | 112% (inactive) | 103% (inactive) | 97.1% (inactive) | 100% (inactive) | 91.3% (inactive) | 83.5% (inactive) | 102% (inactive) | 99.7% (inactive) | 112% (inactive) | 103% (inactive) | 128% (inactive) |  | 103% (inactive) |  | 
CC1=CC(=O)CCC12CCOC2=O (stereo unspecified) | 106% (inactive) | 97.1% (inactive) | 89.9% (inactive) |  | 103% (inactive) | 95.8% (inactive) | 92.9% (inactive) | 97.9% (inactive) | 102% (inactive) | 101% (inactive) | 91.3% (inactive) |  | 111% (inactive) | 103% (inactive) | 95.6% (inactive) | 95.9% (inactive) | 108% (inactive) |  | 98.7% (inactive) | 87% (inactive)
NC(=O)Oc1cc(OC(N)=O)cc(N(CCCl)CCCl)c1 | 34.3% (inactive) | 55.2% (inactive) | 80.6% (inactive) | 97.9% (inactive) | 39.7% (inactive) |  | 23.3% (inactive) | 57.2% (inactive) | 49.4% (inactive) | 64.1% (inactive) | 49.2% (inactive) | 74.6% (inactive) | 71.7% (inactive) | 73.3% (inactive) | 42.6% (inactive) | 82.5% (inactive) |  |  | 68.9% (inactive) | 
O=C(O)CNCP(=O)(O)O | 121% (inactive) | 101% (inactive) |  | 117% (inactive) | 113% (inactive) | 107% (inactive) | 115% (inactive) | 107% (inactive) | 101% (inactive) | 98.6% (inactive) | 96.5% (inactive) | 123% (inactive) | 106% (inactive) | 111% (inactive) | 95.7% (inactive) | 120% (inactive) | 121% (inactive) |  | 123% (inactive) | 105% (inactive)
c1ccc(CCN2CCCCC2)nc1 |  | 97.6% (inactive) | 141% (inactive) | 97.8% (inactive) | 103% (inactive) | 98% (inactive) | 102% (inactive) | 108% (inactive) | 99.5% (inactive) | 95.8% (inactive) | 78.8% (inactive) | 109% (inactive) | 84.8% (inactive) | 115% (inactive) | 107% (inactive) | 104% (inactive) | 114% (inactive) | 107% (inactive) | 74.1% (inactive) | 97.9% (inactive)
O=[N+]([O-])c1cc(Br)c(O)c(Br)c1 |  | 123% (inactive) |  | 103% (inactive) |  | 100% (inactive) | 108% (inactive) | 95.4% (inactive) | 111% (inactive) | 95.6% (inactive) | 102% (inactive) | 102% (inactive) | 96.7% (inactive) | 98% (inactive) | 101% (inactive) | 120% (inactive) | 90.2% (inactive) | 99.8% (inactive) | 100% (inactive) | 105% (inactive)
CC1(C)CN=C(NN=C(/C=C/c2ccc(C(F)(F)F)cc2)/C=C/c2ccc(C(F)(F)F)cc2)NC1 | -13.7% (active) | -37.5% (active) | -58.8% (active) | -83.1% (active) | -34.5% (active) | -70.8% (active) | -78.4% (active) | -45.9% (active) | -71.7% (active) | -83.2% (active) | -88.6% (active) | 37.9% (inactive) |  |  |  | -90.9% (active) |  |  |  | 
CCOC(=O)c1c(SC)nc(-c2ccc(Cl)cc2)sc1=N |  |  |  |  |  |  |  |  |  |  |  |  |  |  |  |  |  |  |  | 5.48% [100 µM] (active) and 7.26% [100 µM] (active)
CN(N)/N=N/c1nc[nH]c1[N+](=O)[O-] |  |  |  |  |  |  |  |  |  |  |  |  |  |  |  |  |  |  |  | 21.2% [100 µM] (inactive) and -39.8% [100 µM] (active)
CCC(=O)C(CC(C)[N+](C)(C)C)(c1ccccc1)c1ccccc1 (stereo unspecified) | 112% (inactive) | 103% (inactive) | 106% (inactive) |  | 103% (inactive) | 95.3% (inactive) | 96.6% (inactive) | 94.7% (inactive) | 96.2% (inactive) | 108% (inactive) | 93.8% (inactive) | 96.8% (inactive) |  | 97.2% (inactive) | 96.7% (inactive) | 106% (inactive) | 104% (inactive) | 97.9% (inactive) | 97.6% (inactive) | 
CN1[C@@H](CC(=O)c2ccccc2)CCC[C@H]1CC(=O)c1ccccc1 | 108% (inactive) | 102% (inactive) |  | 111% (inactive) | 102% (inactive) | 97.2% (inactive) | 111% (inactive) | 98.1% (inactive) | 104% (inactive) | 108% (inactive) | 90.6% (inactive) | 98.4% (inactive) | 93% (inactive) | 102% (inactive) | 93.8% (inactive) |  | 119% (inactive) | 103% (inactive) | 97.1% (inactive) | 
O=S1(=O)OCCO1 | 104% (inactive) | 99.1% (inactive) | 88.8% (inactive) |  | 98.2% (inactive) | 98.3% (inactive) | 95.1% (inactive) | 96.7% (inactive) | 103% (inactive) | 107% (inactive) | 90.5% (inactive) |  | 99.9% (inactive) | 101% (inactive) | 92.3% (inactive) |  | 103% (inactive) | 105% (inactive) | 99% (inactive) | 87.4% (inactive)
OCCN=Cc1c[nH]c2ccccc12 | 114% (inactive) |  | 104% (inactive) | 68.6% (inactive) | 107% (inactive) | 89.9% (inactive) | 99.4% (inactive) | 110% (inactive) | 97.3% (inactive) | 102% (inactive) | 75% (inactive) | 101% (inactive) | 90.5% (inactive) | 103% (inactive) | 95.2% (inactive) | 111% (inactive) | 118% (inactive) | 103% (inactive) | 105% (inactive) | 90.9% (inactive)
NC1CN2CCC1CC2 (stereo unspecified) |  | 87.6% (inactive) | 105% (inactive) | 98.3% (inactive) | 97.2% (inactive) | 95.9% (inactive) | 95.6% (inactive) | 101% (inactive) | 97.8% (inactive) | 99.8% (inactive) | 73.9% (inactive) | 101% (inactive) | 90.7% (inactive) | 110% (inactive) | 97.2% (inactive) |  | 103% (inactive) | 103% (inactive) |  | 90.4% (inactive)
CCCn1cc2c3c(cccc31)[C@H]1C[C@@H](C)CN(C)[C@@H]1C2 | 99.8% (inactive) |  |  | 78.3% (inactive) | 94.8% (inactive) |  | 85.1% (inactive) | 78.6% (inactive) | 89.3% (inactive) | 45% (inactive) | 58.2% (inactive) | 91.2% (inactive) | 72.3% (inactive) | 113% (inactive) | 88.5% (inactive) | 97.7% (inactive) | 86.6% (inactive) | 86.7% (inactive) | 84.1% (inactive) | 93.2% (inactive)
O=[N+]([O-])c1ccc(CI)cc1 | 105% (inactive) | 12.3% (inactive) | 85.6% (inactive) | 102% (inactive) | 84% (inactive) | 110% (inactive) | 56.9% (inactive) | 80.9% (inactive) | 71.6% (inactive) | 47.8% (inactive) | 96.4% (inactive) | 106% (inactive) | 95.6% (inactive) |  |  |  |  |  |  | 79.6% (inactive)
